The test system of assay [1] is Plasmodium falciparum Sir2 (PF13_0152, Sir2A). The experiment in a line: pfSir2 binders on small-molecule microarrays, primary screen, biochemical, small-molecule microarray, 635 nm fluorescence (AID 1098).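 Also: score merges spot fluorescence intensity with its signal-to-noise ratio.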 Conditions: small-molecule microarray binding, fluorescence 635 nm; higher = more signal.
Assay [2] in a line: small-molecule microarray binders of probe aDKK1, primary screen, biochemical, biotinylated probe, 635/667 nm fluorescence (AID 1099).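 Also: score merges 667nm spot fluorescence with signal to noise across triplicate slides; reference of the scale not given here.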 Conditions: higher = more signal.
Assay [3] can be described thus: small-molecule microarray binders of probe aCHRDL2, primary screen, biochemical, biotinylated probe, 635/667 nm fluorescence (AID 1100). Conditions: higher = more signal.
The nature of assay [4]: splicing luciferase reporter signal modulators, primary screen, spliceosome inhibition project, cell-based, HEK293, splice +/- reporter (AID 1101).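 Also: HEK293 cells carrying a splicing-competent luciferase reporter gene; test concentration not given here.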 The following applies: luminescence, 24 h, higher = more signal, called active from +8 up or from −8 down.
Assay [5] addresses Fibroblast growth factor 10 (Homo sapiens) (UniProt O15520). The experiment in a line: FGF10 binders on small-molecule microarrays, primary screen, biochemical, small-molecule microarray, 635 nm fluorescence (AID 1102). Conditions: FGF10 binding, fluorescence 635 nm, higher = more signal.
In assay [6] the test system is glycogen synthase kinase-3 (GSK3A per assay name; protocol says GSK3B). The experiment in a line: GSK3 binders on small-molecule microarrays, primary screen, biochemical, small-molecule microarray, 635 nm fluorescence, GSK3A (AID 1103). Also: the record names both GSK3A and GSK3B. The following applies: small-molecule microarray binding, fluorescence 635 nm; higher = more signal.
Assay [7] deals with Epidermal growth factor receptor (Homo sapiens) (UniProt P00533). The experiment in a line: EGFR binders on small-molecule microarrays, primary screen, biochemical, small-molecule microarray, 635 nm fluorescence (AID 1104).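 Also: score merges 667 nm emission intensity with spot signal to noise over triplicate slides.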 The following applies: EGFR binding, higher = more signal.
Epidermal growth factor receptor (Homo sapiens), sequence (P00533 whole entry, looked up): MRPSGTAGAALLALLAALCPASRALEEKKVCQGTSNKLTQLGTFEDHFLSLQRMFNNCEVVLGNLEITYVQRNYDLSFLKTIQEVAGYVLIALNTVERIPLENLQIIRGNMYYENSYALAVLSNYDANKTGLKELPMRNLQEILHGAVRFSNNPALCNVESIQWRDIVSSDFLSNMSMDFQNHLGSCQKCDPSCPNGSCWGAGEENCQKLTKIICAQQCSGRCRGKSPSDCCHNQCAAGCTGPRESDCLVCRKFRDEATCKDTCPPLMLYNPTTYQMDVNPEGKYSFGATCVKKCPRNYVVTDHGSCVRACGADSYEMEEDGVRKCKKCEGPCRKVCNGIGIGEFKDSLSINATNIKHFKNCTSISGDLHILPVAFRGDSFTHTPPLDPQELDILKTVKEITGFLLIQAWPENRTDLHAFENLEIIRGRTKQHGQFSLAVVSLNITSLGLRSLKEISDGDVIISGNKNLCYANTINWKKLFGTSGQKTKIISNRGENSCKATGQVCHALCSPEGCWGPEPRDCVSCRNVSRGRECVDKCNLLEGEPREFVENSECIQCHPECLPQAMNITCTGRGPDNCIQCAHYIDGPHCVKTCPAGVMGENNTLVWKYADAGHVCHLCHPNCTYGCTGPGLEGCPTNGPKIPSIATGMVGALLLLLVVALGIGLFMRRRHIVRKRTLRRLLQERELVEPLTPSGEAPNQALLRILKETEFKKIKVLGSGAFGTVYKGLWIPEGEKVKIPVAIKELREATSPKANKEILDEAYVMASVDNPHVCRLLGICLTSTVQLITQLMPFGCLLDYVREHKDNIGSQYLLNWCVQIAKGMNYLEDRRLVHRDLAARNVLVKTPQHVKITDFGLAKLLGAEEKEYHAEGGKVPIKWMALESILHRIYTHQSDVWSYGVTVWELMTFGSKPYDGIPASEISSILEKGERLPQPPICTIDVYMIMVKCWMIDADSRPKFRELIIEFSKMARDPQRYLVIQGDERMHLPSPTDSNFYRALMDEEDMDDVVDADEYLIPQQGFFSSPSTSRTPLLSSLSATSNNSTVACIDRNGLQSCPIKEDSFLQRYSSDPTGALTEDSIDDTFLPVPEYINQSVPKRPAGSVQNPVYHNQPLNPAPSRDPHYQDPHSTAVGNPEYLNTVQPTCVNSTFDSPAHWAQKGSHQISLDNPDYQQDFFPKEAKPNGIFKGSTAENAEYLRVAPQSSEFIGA
Assay [8] deals with Follistatin-related protein 3 (Homo sapiens) (UniProt O95633). The experiment in a line: FSTL3 binders on small-molecule microarrays, primary screen, biochemical, small-molecule microarray, 635 nm fluorescence (AID 1105).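 Also: score merges emission near 667 nm and signal to noise per printed spot across three slides.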 The following applies: FSTL3 binding, higher = more signal.
Follistatin-related protein 3 (Homo sapiens), sequence (O95633 whole entry, looked up): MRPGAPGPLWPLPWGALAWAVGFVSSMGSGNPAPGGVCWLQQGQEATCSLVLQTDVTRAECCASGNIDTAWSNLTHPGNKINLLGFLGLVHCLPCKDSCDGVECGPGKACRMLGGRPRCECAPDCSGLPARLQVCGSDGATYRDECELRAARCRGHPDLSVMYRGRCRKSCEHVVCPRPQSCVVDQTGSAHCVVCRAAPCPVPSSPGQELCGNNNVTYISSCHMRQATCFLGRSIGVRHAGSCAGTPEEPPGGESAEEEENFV
The target of assay [9] is Dickkopf-related protein 1 (Homo sapiens) (UniProt O94907). In words: DKK1 binders on small-molecule microarrays, primary screen, biochemical, small-molecule microarray, 635 nm fluorescence scan (AID 1106).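 Also: score merges emission near 667 nm with signal to noise over three replicate slides.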 The following applies: DKK1 binding, higher = more signal.
Dickkopf-related protein 1 (Homo sapiens), sequence (O94907 whole entry, looked up): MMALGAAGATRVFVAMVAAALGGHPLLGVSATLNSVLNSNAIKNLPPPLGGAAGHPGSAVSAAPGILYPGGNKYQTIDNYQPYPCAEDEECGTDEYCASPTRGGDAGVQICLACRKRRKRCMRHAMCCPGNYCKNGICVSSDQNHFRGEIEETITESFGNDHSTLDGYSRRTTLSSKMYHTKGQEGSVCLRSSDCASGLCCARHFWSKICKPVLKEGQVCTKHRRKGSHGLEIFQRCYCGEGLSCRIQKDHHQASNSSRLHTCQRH
Assay [10] has as its system Inhibin beta A chain (activin A). In words: INHBA (activin A) binders on microarrays, primary screen, biochemical, small-molecule microarray, 635 nm fluorescence scan (AID 1107).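 Also: mouse activin A protein probed at 4.33 µg/mL on printed slides; score merges bound-protein fluorescence near 667 nm with spot signal-to-noise.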 The following applies: small-molecule microarray binding, higher = more signal.

Calls of active or inactive are those of the source.

Fibroblast growth factor 10 (Homo sapiens), sequence (O15520 whole entry, looked up): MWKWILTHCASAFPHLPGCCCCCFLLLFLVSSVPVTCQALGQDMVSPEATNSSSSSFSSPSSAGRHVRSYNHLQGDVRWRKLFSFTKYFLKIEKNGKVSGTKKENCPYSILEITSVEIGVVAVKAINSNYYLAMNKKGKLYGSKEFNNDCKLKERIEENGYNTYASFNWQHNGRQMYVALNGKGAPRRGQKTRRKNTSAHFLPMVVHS

For `[N-]=[N+]=Nc1ccccc1[C@@H]1OC(c2ccc(OCCCO)cc2)=N[C@]1(Cc1ccccc1)C(=O)N1CCCCC1`, the composite z-score in assay [1] worked out at 1.16; in assay [2] it was 0.374; in assay [3] it was 0.711; in assay [5], 1.43; in [6], 0.769; in assay [7], 0.332. The composite z-score in [8] was 1.07; in assay [9], -0.0165; in assay [10], 0.441. The z-score in [4] is 0.745 (inactive).
In the case of `Cc1ccc(S[C@]2(C(=O)NCCN3CCOCC3)CC(=O)N(Cc3ccccc3Cl)[C@@H]2c2ccc(CO)cc2I)cc1`, the composite z-score in [1] is 1.65; in assay [2], -0.831; in [3], -0.0429; in assay [5], 0.133; in assay [6], -0.207; in assay [7], -1.29. In addition, the results for the composite z-score in assay [8], in [9] and in assay [10] were -0.355, -1.82 and 1.07, respectively. Also, the z-score in assay [4] was -0.849 (inactive).
Regarding `O=C1C[C@]2(c3ccc([N+](=O)[O-])cc3)C(=O)N(C3CC3)c3cc(CO)ccc3[C@H]2N1CC12CC3CC(CC(C3)C1)C2`, the composite z-score in assay [1] is 0.437; in assay [2], -0.105; in assay [3], 0.617; in assay [5] it was -0.511; in [6], -0.393; in assay [7] it was -0.951. The composite z-score was -0.924 in [8], -0.769 in assay [9] and -0.383 in assay [10]. In addition, the z-score in assay [4] is -0.922 (inactive).
Consider `COc1cc(C(O)C2C=CC3C(=O)N(C)C(=O)C3N2Nc2ccccc2)cc(OC)c1OC` (stereo not given), for which the composite z-score in assay [1] is 1.66; in [2], 1.22; in assay [3], 0.655; in assay [5], 0.581; in assay [6], 1.25; in assay [7] it was -0.206. The composite z-score in [8] was 0.595; in [9], -0.543; in [10], 0.916. Further, the z-score in assay [4] is -0.0318 (inactive).
Regarding `COc1cccc(C)c1NC(=O)O[C@H]1[C@H](OC(=O)Nc2ccccc2-c2ccccc2)[C@H](OC(=O)Nc2ccccc2-c2ccccc2)[C@@H](OC)O[C@@H]1CO`, the composite z-score in [1] was 0.861; in assay [2], 0.796; in assay [3], 0.549; in assay [5] it was 1.18; in [6], 1.33; in assay [7], 0.649. Moreover, the composite z-score in assay [8] is 1.3; in [9] it was 0.717; in assay [10] it was 0.729. For the same compound, the z-score in [4] was 0.118 (inactive).
On to `O=C1NC(=O)C2C1C=CC(C(O)c1ccco1)N2Nc1ccc(Cl)cc1Cl` (stereo not given), for which the composite z-score in assay [1] was 0.029; in assay [2] it was 0.549; in assay [3] it was 0.609; in [5] it was -0.0176; in assay [6] it was 0.109; in [7], -0.301. Besides, the composite z-score in [8] was 0.799; in assay [9], -0.0083; in assay [10], 1.39. The z-score in assay [4] is 0.545 (inactive).
Consider `CC(C)C[C@@H]1NC(=O)[C@@H]2C[C@H](C(=O)NCCCCCCN)[C@H](c3cccc(OCCO)c3)N2C1=O`, for which the composite z-score in [1] turned out to be 1.55; in assay [2], 0.286; in assay [3] it was 0.532; in [5], 1.13; in assay [6] it was 0.712; in assay [7] it was 0.0515. Further, the composite z-score in assay [8] was 1.08; in assay [9] it was 0.236; in assay [10] it was 0.775. Besides, in [4], the z-score was 0.138 (inactive).
In the case of `CC(C)c1ccc(NN2C(C(O)c3ccc(F)cc3)C=CC3C(=O)N(c4ccccc4)C(=O)C32)cc1` (stereo not given), the composite z-score in assay [1] was found to be 1.28; in assay [2], 0.47; in assay [3], 0.775; in [5], 1.07; in [6], 0.275; in assay [7], 0.3. The composite z-score in assay [8] was 1.37; in [9], -0.0647; in assay [10], 0.869. Further, the z-score in assay [4] is -0.548 (inactive).
`COCCCNC(=O)[C@@H]1c2ccccc2C(=O)N(C(C)C)[C@H]1c1ccc(CO)cc1`: the composite z-score is 0.634 in [1]; -0.0293 in assay [2]; 0.39 in [3]; -0.346 in assay [5]; -0.291 in [6]; -0.104 in assay [7]. Further, the composite z-score in assay [8] was 0.115; in assay [9], 0.0487; in assay [10], 0.761. In assay [4], the z-score was 0.555 (inactive).
As for `CCCCCC1=C2CNC(C)(C(=O)OC)C=C2C(C)C1=O` (stereo not given), the composite z-score is -0.0215 in assay [1]; 0.827 in assay [2]; 0.865 in assay [3]; 0.0992 in [5]; -1.1 in [6]; -0.476 in [7]. Besides, the composite z-score in assay [8] is -0.713; in assay [9], -0.52; in assay [10], 1.16. Further, the z-score in assay [4] was 1.23 (inactive).
On to `C=C(C(=O)CC[C@H](OC(=O)c1ccccc1-c1ccccc1C(=O)O)c1cccc(OCCO)c1)C(C)C`, for which the composite z-score is 0.627 in assay [1]; 0.414 in [2]; -0.265 in assay [3]; 0.353 in [5]; -0.418 in assay [6]; -0.803 in assay [7]. In addition, the composite z-score in assay [8] was found to be 0.0151; in assay [9], 0.0159; in assay [10], 0.495. The z-score in assay [4] was -0.369 (inactive).
Regarding `C=CC[C@@]1(C(=O)NCCCOC)N=C(c2ccc(OCCCO)cc2)O[C@@H]1c1ccccc1N=[N+]=[N-]`, the composite z-score is 0.826 in [1]; 0.648 in [2]; 0.999 in assay [3]; 0.919 in assay [5]; 0.595 in assay [6]; -0.276 in assay [7]. Further, the composite z-score in assay [8] is 0.45; in assay [9], -0.178; in [10], 0.961. Also, in assay [4], the z-score is 0.0875 (inactive).
For the compound `CCC1=C2CN(Cc3ccccc3)[C@@H](C(=O)Cc3ccccc3)C2C=CCC1` (stereo not given in full), the composite z-score in [1] was 1.46; in assay [2] it was -0.0616; in assay [3], -0.141; in [5] it was 0.57; in [6], -0.439; in assay [7], -0.42. Besides, the composite z-score in assay [8] came out at 0.532; in assay [9], 0.118; in assay [10] it was 0.749. Also, the z-score in [4] was -1.04 (inactive).
For the compound `CCOC(=O)C1=C[C@@H](C(C)(C)C)N(S(=O)(=O)c2ccc(C)cc2)[C@H]1c1cccc2ccccc12`, the composite z-score in [1] was 0.462; in assay [2] it was 0.166; in assay [3], 0.562; in assay [5], 0.242; in assay [6] it was 0.936; in [7], -0.138. The results for the composite z-score in [8], in assay [9] and in [10] were 0.7, -0.412 and 0.997, respectively. Also, the z-score in assay [4] was -0.134 (inactive).
As for `CN1C2C=C(CCCO)C(C3C(=O)N(C(N)=O)C(=O)C32)C1C1CC1` (stereo not given), the composite z-score is -0.149 in [1]; -0.105 in [2]; 0.1 in assay [3]; -0.0933 in assay [5]; -0.0699 in assay [6]; -0.0436 in assay [7]. In addition, the values for the composite z-score in assay [8], in assay [9] and in [10] were -0.785, 0.0144 and -0.393, respectively. Further, the z-score in assay [4] is 0.93 (inactive).
Consider `O=C1C2C=CC(C(O)c3ccco3)N(Nc3ccccc3F)C2C(=O)N1c1ccccc1` (stereo not given), for which the composite z-score in [1] is 0.926; in assay [2], 0.497; in [3], 1.01; in assay [5], 0.285; in assay [6], 0.179; in [7], -0.14. The figures for the composite z-score in [8], in assay [9] and in assay [10] were 0.338, 0.326 and 0.75, respectively. In addition, in assay [4], the z-score is 0.901 (inactive).
Take `CCOC(=O)C[C@H]1[C@H](OC(=O)c2ccc(C(=O)c3ccccc3)cc2)[C@@H](NC(=O)c2ccc(-c3ccccc3)cc2)c2cc(OCCCO)ccc2N1C(=O)Cc1ccc(OC)cc1`: the composite z-score in assay [1] is 0.0732; in assay [2] it was 0.223; in assay [3], 0.777; in assay [5] it was 0.0382; in [6] it was 0.0652; in assay [7], -0.274. Also, the composite z-score in assay [8] is 0.0472; in assay [9], -0.537; in [10], 0.783. Besides, the z-score in assay [4] is -0.213 (inactive).
On to `CCOC(=O)C1=CC[C@@H](c2ccccc2)N(S(=O)(=O)c2ccc(C)cc2)[C@H]1c1ccccc1`, for which the composite z-score was 0.264 in [1]; 0.769 in [2]; 0.54 in assay [3]; 0.356 in assay [5]; 0.738 in assay [6]; -0.404 in [7]. Also, the figures for the composite z-score in assay [8], in assay [9] and in assay [10] were 0.397, -0.187 and 0.903, respectively. Further, in [4], the z-score was -0.387 (inactive).
Turning to `C=CCN1C(=O)[C@]2(CCS(=O)(=O)c3ccccc3)N=C(c3ccc(OCCCO)cc3)O[C@@H]2c2ccccc21`, the composite z-score in [1] is 1.38; in [2], -0.317; in [3], 0.7; in assay [5] it was 0.732; in assay [6], 1.29; in [7], 0.387. Moreover, the composite z-score in assay [8] was 1.43; in assay [9], 0.466; in assay [10], 1.18. The z-score in [4] was -1.81 (inactive).
Take `COCCOC(=O)N1C(=O)[C@@]2(c3cc(C#CCCO)ccc31)[C@H](c1ccc(OCCO)cc1)N1[C@H](c3ccccc3)[C@H](c3ccccc3)OC(=O)[C@H]1[C@@H]2C(=O)Nc1nc2ccccc2s1`: the composite z-score worked out at 0.755 in [1]; 0.901 in assay [2]; 0.771 in assay [3]; 0.898 in assay [5]; 1.29 in assay [6]; 0.27 in [7]. Besides, the values for the composite z-score in [8], in assay [9] and in assay [10] were 1.24, 0.87 and 0.854, respectively. In assay [4], the z-score is 1.06 (inactive).
For `NC(=O)[C@H]1[C@@H]2C(=O)O[C@@H](c3ccccc3)[C@@H](c3ccccc3)N2[C@@H](c2ccc(OCCO)cc2)[C@]12C(=O)Nc1ccc(C#CCCO)cc12`, the composite z-score in assay [1] was 0.912; in assay [2], 0.313; in assay [3] it was 0.485; in assay [5] it was 0.251; in assay [6], 0.608; in assay [7], 0.189. Also, the composite z-score was found to be 0.255 in assay [8], 0.24 in assay [9] and 0.779 in assay [10]. Also, in [4], the z-score is 0.728 (inactive).

Values taken from PubChem BioAssay.
